A selection follows.
aSyn UTR act = Activators via SNCA 5'UTR binding, MLPCN; alpha-synuclein 5'UTR reporter, activators screen; activity score, % (tested at 7.5 µM), hits read low; actives 7.1% (n = 300,000); AID 1814; in the data active = activity score below about -60%
* marks the source's active call; other numbers are inactive results.

SMILES	aSyn UTR act
COc1ccc(NC(=O)Nc2ccccn2)cc1OC	-79.4*
O=C(Nc1ccccc1OC(F)F)c1cc2c(s1)CCC2	-161.5*
Cc1ccc(-n2c(C)c(C)c3c(NCCO)ncnc32)cc1	-106.6*
CC(C)CCOCC(=O)Nc1cccc(C(=O)O)c1	-72.9*
COc1ccc2cc3cc(C(=O)NC4CC4)sc3nc2c1	56.7
O=[N+]([O-])c1cccc2ccc(/C=C/c3cccc(Br)c3)nc12	-107.1*
COc1ccc(C(C(=O)NC2CCCCC2)N(C(=O)CCl)c2cccc(Cl)c2)cc1 (stereo not drawn)	-74.3*
CCc1ccc(OCC(=O)Nc2ccncc2)c(Br)c1	-441.9*
Cc1cc(C)c2c(c1)C(=O)/C(=C/c1ccc(C(=O)O)cc1)CC2	-78.5*
COc1ccc(OC)c(C=Nc2ccccc2-c2nc3ccccc3[nH]2)c1	-212.5*
Cc1ccc(Cn2nc(C)c(NC(=O)c3cc(-c4ccc5c(c4)OCO5)on3)c2C)cc1	42.7
Cc1nc2c(s1)sc1ccccc12	-76.1*
Clc1ccc(-c2nnc(-c3ccccc3)o2)cn1	-153.0*
O=[N+]([O-])c1ccc(NC(=S)N/C(=N/CS(=O)(=O)c2ccccc2)c2ccccc2)cc1	-92.1*
Cc1ccc(NC(=O)C2OCCc3ccccc32)cc1 (stereo not drawn)	-132.8*
Oc1c(Br)cc(/C=N/Nc2nncc3ccccc23)cc1Br	-108.6*
Cc1nnc(NC(=O)c2c(F)c(F)c(F)c(F)c2F)s1	-73.0*
Oc1cccc(/C=N/c2c(-c3ccco3)nc3ccccn23)c1	-71.5*
Fc1ccc2nc(Nc3nc4c(F)cc(F)cc4s3)sc2c1	-211.4*
O=C(OCCN1C(=O)c2cccc3c(N4CCOCC4)ccc(c23)C1=O)c1ccc(Cl)cc1Cl	99.1
O=C(Nc1ccc(N2CCOCC2)c(Cl)c1)C1CCCCC1	-68.6*
O=C(Nc1ccccc1-c1ccccc1)c1ccc(=O)[nH]n1	-127.9*
O=C(c1cc2ccccn2n1)N1CCN(Cc2ccccc2)CC1	-113.1*
Cc1ccc(S(=O)(=O)Nc2nc3ccccc3nc2NCc2ccco2)cc1	-180.4*
CCOC(=O)c1csc(Nc2nc3ccc(F)cc3s2)n1	-81.6*
SMILES	aSyn UTR act
Fc1ccc(Nc2nc(-c3ccncc3)cs2)cc1	-114.0*
Cn1cccc1-c1nc2ccc(NC(=O)c3ccccc3)cc2[nH]1	-124.5*
Oc1ccc(O)c(-c2cnns2)c1	-70.5*
Cc1ccc(N(O)C(=O)NCCCCNC(=O)N(O)c2ccc(C)cc2)cc1	-97.2*
COc1ccc(C(=O)Cc2cc3ccccc3oc2=O)cc1	-124.6*
Cc1ccc(NC(=O)NCCCc2ccccc2)cc1	-90.0*
CCOc1ccc(OCc2ccc(C(=O)N3CCOCC3)cc2)cc1	-91.2*
O=C(/C(N=Nc1cccc(C(F)(F)F)c1)=C(/O)c1cccs1)C(F)(F)F	-62.3*
CCOC(=O)c1ccc(NC(=S)Nc2cccc(N)n2)cc1	-146.8*
Cc1cccc(-c2cc3nc4c(c(N5CCOCC5)n3n2)CCCC4)c1	-113.8*
COc1ccc(-c2nnc(SCc3nc4ccccc4s3)n2C(C)C)cc1	-106.8*
Cc1cccc(CSc2nnc(-c3ccco3)n2C)c1	-70.4*
Brc1ccccc1-n1nnc(-c2cccnc2)n1	-75.8*
CC1CCN(c2nc3ccc(C(=O)O)cc3s2)CC1	106.0
CCOC(=O)COn1c(=O)c(-c2ccc(C)cc2)[n+]([O-])c2ccccc21	-135.9*
Cc1ccc(-c2nnc(-c3cccnc3)o2)cc1	-113.1*
Cc1ccc(-c2cn3cccc(C)c3n2)cc1	-75.3*
O=C(OCCN1CCOCC1)c1ccc2c(c1)OCCO2	-93.5*
CCC(=O)NC(=S)Nc1ccc2oc(-c3ccc(OC)cc3)nc2c1	-168.6*
CC(C)Oc1ccc(C(=O)Nc2ccc([N+](=O)[O-])cc2)cc1	-211.5*
C/C(=N\Nc1nc2ccccc2[nH]1)c1ccc2c(c1)OCCO2	-87.9*
COc1ccc(-c2csc(NC(=O)CSc3nc(C)cs3)n2)cc1	-152.9*
O=C(Nc1nc2c(s1)CCCC2)c1ccc(Br)s1	-93.3*
CNS(=O)(=O)c1cccc(C(=O)Nc2cccc(Cl)c2)c1	-111.2*
COc1ccc(CNc2nc(-c3ccccc3)nn2C(=O)c2ccc([N+](=O)[O-])cc2)cc1	-120.0*
SMILES	aSyn UTR act
Cn1c(SCc2cccc(F)c2)nnc1-c1cnccn1	-98.3*
CN(/N=C/c1ccc(N(C)C)cc1)C1=NS(=O)(=O)c2ccccc21	-97.1*
O=C(NCCc1ccc(Cl)cc1)c1ccc2nccnc2c1	-108.7*
O=C(c1ccco1)N1CCC(c2ccccc2)C1 (stereo not drawn)	-108.6*
CC1(C)Cc2c(sc3nc(-c4cc5ccccc5o4)n(N)c(=O)c23)CO1	-202.9*
Cc1cc(NCCN2CCOCC2)n2ncc(-c3ccccc3)c2n1	-61.9*
Cc1occc1C(=O)NNC(=O)c1ccccc1C(=O)O	-73.9*
O=C(Nc1cccc(Cl)c1)c1csc(-c2ccccc2)n1	-121.0*
CCc1cc(C=C(Cl)Cl)oc(=O)c1C	-117.2*
COc1ccc2c(c1)sc(N)[n+]2Cc1cc(C)cc2cccnc12	114.3
O=C(Nc1ccccc1Cl)c1csc(-c2cccnc2)n1	-69.9*
O=[N+]([O-])c1cc(CN2CCN(c3ccccc3)CC2)c(O)c2ncccc12	82.0
Cc1ccc(NC(=O)c2ccccc2Cl)c(Cl)c1	-83.3*
CSc1ccc(/C=N/n2c(C)cc(C)cc2=O)cc1	-126.6*
Cc1ccc(-n2nnnc2SCC(=O)NC(=O)Nc2ccc3c(c2)OCCO3)cc1	-160.1*
CC(C)(C)c1ccc(-c2nc(C#N)c(NCc3ccncc3)o2)cc1	-106.6*
Cc1ccc(NC(=O)Nc2ccc3c(c2)nnn3C)cc1C	-66.5*
CCOc1ccc(-c2nnc(NC3=NCCCCC3)o2)cc1	-117.0*
COc1ccccc1OCc1nc2ccccc2[nH]1	-69.6*
CCOC(=O)c1sc(Nc2nc3c(OC)cccc3s2)cc1C	-195.9*
COc1ccc2c(c1)CCc1c(C(=O)N(C)c3ccccc3)noc1-2	-131.7*
CC(C)(C)c1ccc(C(=O)NCCC(=O)N2CCCC2)cc1	-105.1*
COc1ccc2c(c1)oc(=O)c1c3ccccc3[nH]c21	-277.2*
Cc1ccc(S(=O)(=O)c2nc(S(=O)(=O)CCO)sc2N2CCOCC2)cc1	-95.9*
CCOc1cc(C)c(S(=O)(=O)Nc2ccc3cn[nH]c3c2)cc1C	-73.7*
SMILES	aSyn UTR act
COc1ccc(NC(=O)n2ncc3c(C)cccc32)cc1OC	-164.7*
CCc1ccc(O)c(N=Cc2ccccc2O)c1	-69.6*
Cc1ccc(CN=c2c([N+](=O)[O-])nn(-c3ccc4c(c3)OCCO4)n2O)cc1	-132.5*
CC/C(=N\NC(=O)c1ccc(N(C)C)cc1)c1ccccc1	-72.1*
OC1CCCN(CC(O)COc2ccc(-c3ccccc3)cc2)C1 (stereo not drawn)	-73.7*
CC(C)Cc1nnc(NC(=O)Nc2ccccc2)s1	-115.3*
CC(C)CNC(=S)NC(=O)c1ccc(F)cc1	-150.1*
COc1ccc(/C(N)=N/OC(=O)/C=C/c2ccccc2)cc1	-88.5*
COc1ccc(-c2cc(C(=O)Nc3cccc(Cl)c3)no2)cc1	-265.6*
Cc1ccc(C(=O)/C=C/c2ccccc2[N+](=O)[O-])cc1	-173.0*
O=C(N/N=C/c1sc(N2CCOCC2)nc1-c1ccccc1)c1cccc(S(=O)(=O)N2CCCC2)c1	98.9
Cc1ccc(-c2nnc(CSc3nnc(C)s3)o2)cc1	-79.4*
COC(=O)c1ccc(C)c(NS(=O)(=O)c2ccc(OC)cc2)c1	81.9
O=C(Nc1ccc2c(c1)nc1n2CCOC1)C1CCCCC1	-105.7*
CCOC(=O)c1sc(NC(=O)c2ccc(Cl)s2)cc1C	-196.2*

Source: PubChem (Broad Institute)
